# Source: the supplement of paper PMC8728848
# The sample as a whole holds a higher share of the strongest signals than the screen did.
# B1: HMGB1 (Rattus norvegicus), P63159 (protein)
# chain: MGKGDPKKPRGKMSSYAFFVQTCREEHKKKHPDASVNFSEFSKKCSERWKTMSAKEKGKFEDMAKADKARYEREMKTYIPPKGETKKKFKDPNAPKRPPSAFFLFCSEYRPKIKGEHPGLSIGDVAKKLGEMWNNTAADDKQPYEKKAAKLKEKYEKDIAAYRAKGKPDAAKKGVVKAEKSKKKKEEEDDEEDEEDEEEEEEEEDEDEEEDDDDE
# Columns and labels:
# Assay in all cases: glycan array binding signal (z-score within array); higher = stronger binding
# Conditions in all cases: glycan notation: IUPAC condensed, linker removed
# [1] = biological target: Fuc(a1-2)[Gal(a1-3)]Gal(b1-4)Glc
# How it was run: (§1)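 The Consortium for Functional Glycomics database supplied 3228 glycan arrays, of which those lacking an available protein sequence were dropped. The binding signal, a within-array Z-score, was averaged across arrays of the same protein sequence and across linkers. Negative scores can be read as non-binding.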
# [2] = biological target: Fuc(a1-2)[GalNAc(a1-3)]Gal(b1-4)[Fuc(a1-3)]GlcNAc
# How it was run: as §1
# Fuc(a1-3)GlcNAc = biological target: Fuc(a1-3)GlcNAc
# How it was run: as §1
# [3] = biological target: Gal(b1-3)GalNAc(b1-3)Gal(a1-4)Gal(b1-4)Glc
# How it was run: as §1
# [4] = biological target: Gal(b1-3)[GlcNAc(b1-6)]GalNAc
# How it was run: as §1
# [5] = biological target: Gal(b1-3)[Neu5Ac(a2-6)]GalNAc
# How it was run: as §1
# [6] = biological target: Gal(b1-4)GalNAc(b1-3)[Fuc(a1-2)]Gal(b1-4)GlcNAc
# How it was run: as §1
# [7] = biological target: GalNAc(b1-3)Gal(a1-4)Gal(b1-4)GlcNAc
# How it was run: as §1
# [8] = biological target: GlcNAc(b1-6)Gal(b1-4)GlcNAc
# How it was run: as §1
# [9] = biological target: Man(a1-2)Man(a1-2)Man(a1-3)Man
# How it was run: as §1
# [10] = biological target: Neu5Ac(a2-3)Gal(b1-3)GalNAc(b1-3)Gal(a1-4)Gal(b1-4)Glc
# How it was run: as §1
# [11] = biological target: Neu5Ac(a2-3)Gal(b1-3)[Fuc(a1-4)]GlcNAc
# How it was run: as §1
# [12] = biological target: Neu5Ac(a2-3)Gal(b1-4)GlcNAc(b1-3)Gal(b1-4)GlcNAc(b1-3)Gal(b1-4)GlcNAc
# How it was run: as §1
# [13] = biological target: Neu5Ac(a2-3)Gal(b1-4)GlcNAc(b1-3)Gal(b1-4)[Fuc(a1-3)]GlcNAc
# How it was run: as §1
# [14] = biological target: Neu5Ac(a2-3)[Neu5Ac(a2-6)]GalNAc
# How it was run: as §1
# [15] = biological target: Neu5Ac(a2-6)GalNAc(b1-4)GlcNAc
# How it was run: as §1
# [16] = biological target: Neu5Gc(a2-3)Gal(b1-3)[Fuc(a1-4)]GlcNAc
# How it was run: as §1
# [17] = biological target: Neu5Gc(a2-3)Gal(b1-4)GlcNAc
# How it was run: as §1
binder,measurement,setting,value
B1,glycan array binding signal (z-score),[1],0.151
same,glycan array binding signal (z-score),[2],-0.019
same,glycan array binding signal (z-score),Fuc(a1-3)GlcNAc,9.99
same,glycan array binding signal (z-score),[3],-0.447
same,glycan array binding signal (z-score),[4],-0.335
same,glycan array binding signal (z-score),[5],-0.379
same,glycan array binding signal (z-score),[6],-0.322
same,glycan array binding signal (z-score),[7],2.44
same,glycan array binding signal (z-score),[8],2.57
same,glycan array binding signal (z-score),[9],-0.58
same,glycan array binding signal (z-score),[10],-0.21
same,glycan array binding signal (z-score),[11],-0.164
same,glycan array binding signal (z-score),[12],-0.169
same,glycan array binding signal (z-score),[13],2.06
same,glycan array binding signal (z-score),[14],-0.263
same,glycan array binding signal (z-score),[15],2.1
same,glycan array binding signal (z-score),[16],2.69
same,glycan array binding signal (z-score),[17],0.031
